# Pf growth 96h: inhibits malaria parasite growth, 96 h. Potency, µM (titrated, usually from 28.7 µM), without a hit: at the highest dose activity change, negative = inhibition, most hits filed as inhibitors. P. falciparum luciferase reporter growth, 96 h. AID 504834. 320,000 compounds, 6.9% hits; also: % is scaled to controls: 0 for no effect and ±100 for the full control effect
#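 Parasite growth measured via integrated firefly luciferase reporter in P. falciparum. Infected erythrocytes at 2% hematocrit, 0.05% parasitemia final were treated 96 hours at 37 C under 5% CO2, and luminescence was read.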
# Pf growth 48h: P. falciparum growth inhibition at 48 hours (one generation); P. falciparum luciferase growth in erythrocytes, 48 h; Potency, µM (titrated, usually from 28.7 µM), inactives show at the top dose activity change, negative = inhibition, usual class: inhibitors; 310,000 compounds, 5.9% hits; AID 504832; also: % is scaled to controls: 0 for no effect and ±100 for the full control effect
#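 Cell-based growth assay: transgenic P. falciparum expressing firefly luciferase, cultured in red cells within RPMI 1640 containing 0.5% w/v Albumax, 24 mM bicarbonate and gentamycin. A drop in luciferase activity indicates inhibition.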
# SARS PLpro yeast: SARS-CoV PLP inhibition in yeast; Potency, µM (series often up to 32.9 µM), without a hit: at the highest dose activity, positive = growth rescue, actives largely listed as activators; 330,000 compounds, 0.19% hits; S. cerevisiae expressing SARS-CoV PLpro, growth rescue; calls by dose curve; also: 0% is about no effect; nearly all actives have a fitted effect of over 55% in size
# AMA1-RON2 inh: disrupts binding of P. falciparum AMA1 to RON2 | 360,000 compounds, 0.2% hits | Potency, µM (titrated, usually from 58.2 µM), for inactives: at the highest dose activity change, negative = inhibition, usual class: inhibitors | AlphaScreen AMA1-biotinylated RON2 peptide binding;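 also: 0% = vehicle wells and -100% = peptide control; nearly all actives have a fitted effect of over 45% in size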
#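 AMA1 (3D7) with his tag at 25 nM final met compounds first, then biotinylated RON2 peptide at 25 nM; detection used donor plus acceptor beads, 10 µg/mL apiece, read by AlphaScreen after 30 min at room temperature.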
# Starred values were filed as active, the others as inactive; ? = inconclusive; . = no result given; [ ] = another dose, or the depositor's remark. Only some compounds are listed: those with a hit (about 9.4% of all), similar ones and a draw of the others. Unless noted, calls follow the shape of the dose curve; as a rule, active = well fitted curve in the direction sought with a large enough effect; inconclusive = small, poorly fitted or top-dose-only effect, or another doubt; inactive = no such curve, though single readings can be large; an effect the other way counts as inactive or inconclusive. Potency is read from the fitted curve at half-maximal effect.
SMILES,Pf growth 96h,Pf growth 48h,SARS PLpro yeast,AMA1-RON2 inh
Cc1nnc(SC(C)C(=O)NCC2CCCO2)s1 (centres undefined),2.1%,22.4%,-1.6%,-6.3%
Cc1nc2cc([N+](=O)[O-])ccc2c(=O)n1-c1ccc(Br)cc1,13.1µM*,13.4%,3.9%,6.4%
CCCCn1c(N)c(N(Cc2ccccc2OC)C(=O)c2ccc([N+](=O)[O-])s2)c(=O)[nH]c1=O,9.28µM*,10.4µM*,?,3.1%
Cn1c(SCc2ccccc2Br)nc2ccccc2c1=O,?,13.1%,-1.1%,-4.3%
O=C(CN1CCN(Cc2ccc(F)cc2)CC1)NCc1ccccc1,-9.8%,-0.6%,-7.1%,10.7%
CCN(CC)S(=O)(=O)c1ccc(N2CCOCC2)c(NC(=O)c2cc(-c3ccccn3)nc3ccccc23)c1,8.28µM*,1.85µM*,-0.7%,6.0%
CC1CN(C(=O)NCc2ccccc2)c2cc(Cl)ccc2O1 (centres undefined),2.62µM*,-14.8%,1.3%,2.6%
O=S(=O)([O-])CCC[n+]1c(SCCCS(=O)(=O)O)sc2ccc(Cl)cc21,?,19.5%,10.5%,11.1%
COc1ccc(S(=O)(=O)N2CCN(C3CC4CCC3C4)CC2)cc1 (centres undefined),-0.9%,?,2.3%,-14.7%
Cc1cc(C)cc(N(CC(=O)NC(C)(C)C)C(=O)CCC(=O)Nc2ccccn2)c1,10.4µM*,-9.4%,-0.7%,3.1%
O=C(C1CC1)N1CCN(c2ccnc3cc(Cl)ccc23)CC1,7.38µM*,-13.4%,0.6%,-3.0%
Cc1c(C(=O)Nc2cccnc2Cl)oc2ccccc12,238.9%,156.8%,-0.4%,8.1%
COC(=O)C1=C(C)N(Cc2ccccc2)C(=NCc2cc(OC)c(OC)c(OC)c2)N[C@H]1c1ccccc1,?,?,1.9%,-6.4%
Cc1ccc(C(=O)Nc2ccc(N3CCN(C)CC3)cc2)cc1C,11.7µM*,52.8%,-10.7%,-3.4%
N#Cc1ccc(/C=N/N=C(N)N)cc1,.,?,10.2%,-3.3%
Cc1cc(C(=O)CN2C(=O)NC3(CCCc4sccc43)C2=O)c(C)n1-c1ccccc1 (centres undefined),?,?,21.6%,-2.2%
Nc1ccc2nc(-c3ccccn3)[nH]c2c1,?,?,-35.7%,?
C=CCn1c(SCCCc2ccccc2)nc2c1c(=O)[nH]c(=O)n2C,4.15µM*,?,4.9%,-3.5%
O=C(CSC(=S)N1CCCC1)c1cc(Br)cc(Br)c1O,7.3%,?,21.1%,-5.2%
CCOc1ccc(-c2nnc3n2N=C(c2ccc(OC)cc2)CS3)cc1,2.4%,?,-11.9%,1.8%
COC(=O)c1ccccc1NC(=O)NCc1ccc2c(c1)OCO2,0.5%,-6.3%,.,7.3%
COc1ccccc1Cn1c(=S)[nH]c2cc(C(=O)NCc3cccnc3)ccc2c1=O,8.28µM*,?,-0.5%,13.4%
O=C(CN(c1ccc(F)cc1)S(=O)(=O)c1ccc2c(c1)OCCO2)NCC1CCCO1 (centres undefined),49.4%,-18.8%,-5.1%,-12.7%
Cc1cc(NC(=O)c2ccc([N+](=O)[O-])o2)ccc1NC(=O)c1ccco1,-34.9%[1.15 µM],8.28µM*,-21.8%,3.0%
COc1ccc(-c2ncncc2-c2ccc(OC)c(OC)c2)c(O)c1,-16.6%,-10.6%,-1.5%,10.9%
SMILES,Pf growth 96h,Pf growth 48h,SARS PLpro yeast,AMA1-RON2 inh
CCOC(=O)N1CCN(S(=O)(=O)c2ccc(C(=O)N(CCN(C)C)c3nc4ccc(CC)cc4s3)cc2)CC1,?,9.6%,-6.4%,3.4%
O=C1[O][Bi][O]c2ccccc21,21.0%,4.6%,.,.
CCCCCn1c(=NC(=O)c2ccco2)c(C(=O)OCC)cc2c(=O)n3ccccc3nc21,14.7µM*,-38.2%,4.9%,9.5%
O=C(CCS(=O)(=O)c1ccccc1)N(CCCN1CCOCC1)c1nc2c(F)cccc2s1,78.3%,45.8%,2.9%,-21.3%
COc1ccc(OCC(=O)Nc2ccc3c(c2)n(C)c(=O)n3C)cc1,?,3.5%,0.4%,-2.2%
CCCCNC(=S)N=Nc1c(O)n(Cc2ccccc2)c2ccccc12,10.4µM*,13.1µM*,-2.9%,-14.2%
CN1Cc2c(N3CCOCC3)nc3sc(C#N)c(N)c3c2CC1(C)C,?,?,1.0%,-7.1%
CCS(=O)(=O)N1CCC(C(=O)Nc2cc(C)ccc2O)CC1,11.7µM*,-5.9%,7.1%,-11.0%
O=C(CCSCCc1ccccn1)Nc1c(F)cc(F)cc1Br,33.6%,-10.8%,12.1%,-7.8%
COc1ccc(-n2cc([N+](=O)[O-])c(=O)c3ccc(Cl)cc32)cc1,.,.,.,-5.2%
CCn1c(NC(=S)Nc2ccccc2)nc2ccccc21,3.29µM*,?,7.7%,58.2%
CCn1c(SCc2ccc(OC)c(F)c2)nc2ccccc2c1=O,5.9%,?,-2.2%,7.1%
COc1cc(NC(=O)Cc2c(C(=O)O)[nH]c3ccccc23)cc(OC)c1OC,36.1%,41.9%,6.5%,-1.6%
CC(=O)Nc1ccc(NC(=O)CSc2ccc(-c3ccco3)nn2)cc1,-52.6%[1.15 µM],2.6%,-0.1%,-8.0%
CCCCC(CC)C(=O)Nc1ccc(C)c(O)c1 (centres undefined),4.9%,-1.2%,0.1%,-3.9%
COc1cc(Br)cc(C2C3=C(CCCC3=O)N(c3ccc(F)cc3)C3=C2C(=O)CCC3)c1O,?,5.22µM*,-0.4%,-2.9%
O=C(CSc1nc2[nH]ncc2c(=O)n1-c1ccccc1)N1CCCCCC1,10.4µM*,-21.4%,1.2%,.
CNC(=O)c1ccc(-c2sc3nc(N4CCOCC4)c4c(c3c2N)CCCC4)o1,?,11.7µM*,-8.8%,11.6%
CCn1ccnc1CN(C)Cc1cn[nH]c1-c1ccc(F)cc1F,11.7µM*,9.1%,-2.0%,54.1%
COc1cc(C2c3c(-c4cc(C)cc(C)c4O)n[nH]c3C(=O)N2CCCO)cc(OC)c1OC (centres undefined),-3.0%[5.75 µM],?,-1.2%,53.7%
CCCN1C(=O)c2[nH]nc(-c3cc(Cl)c(C)cc3O)c2C1c1ccc(O)c(OC)c1 (centres undefined),10.4µM*,?,1.9%,92.2%
CCN(CC)CCN1C(=O)c2ccccc2NC1c1ccc(C)cc1 (centres undefined),.,1.65µM*,1.2%,0.8%
CCN(CC)S(=O)(=O)c1ccc(N2CCOCC2)c(NC(=O)c2ccc3ccccc3c2)c1,11.7µM*,?,6.8%,-10.4%
CC1(C)CC(=O)C(Sc2ccccc2)=C(O)C1,-8.1%,31.7%,-0.6%,6.5%
CC(C)(C)OC(=O)N1CCC(C(=O)Nc2cccc(C(=O)NCCCCc3ccccc3)c2)CC1,.,.,.,3.0%
Cc1cccc(NC(=O)Nc2ccc(Cl)c(Cl)c2)n1,-21.3%,209.6%,-8.8%,-5.0%
C=CCOc1ccc(CC2C(=O)N(C)C(=O)N(C)C2=O)cc1,0.5%,3.7µM*,5.6%,10.3%
Cc1ccc(NC(=O)c2ccc(NCCN)c([N+](=O)[O-])c2)cc1Cl,7.0%,4.15µM*,-22.4%,-6.2%
COc1ccccc1NS(=O)(=O)c1ccc(C(=O)N2CCCC(C(F)(F)F)C2)cc1 (centres undefined),?,-21.4%,-6.8%,-1.9%
CCN1C[C@]2(COC)CC[C@H](O)[C@@]34C5C[C@@H]6[C@@H](OC)C[C@@](O)(C5[C@H]6O)[C@](O)([C@@H](OC)C23)[C@@H]14 (some centres undefined),.,.,.,-5.7%

# Compound activity deposited in PubChem by National Center for Advancing Translational Sciences (NCATS).
